Results on 15 compounds are retold here after PubChem BioAssay (NCATS).

The structures appear in SMILES notation. Values joined by “and” are separate entries in the source; they are usually repeats but may differ in a detail not shown here. Equal values may be shown once. Results filed as inconclusive are left out. Active and inactive are the calls of the source. Unless noted, calls come from the whole dose curve; as a rule, active = well fitted curve in the direction sought with a large enough effect; inconclusive = small, poorly fitted or top-dose-only effect, or another doubt; inactive = no such curve, though single readings can be large; an effect the other way counts as inactive or inconclusive. A value given as a limit tells only on which side of the number the result lay.

In assay [1] the target is ATP-dependent 6-phosphofructokinase (Trypanosoma brucei brucei) (UniProt O15648). Put plainly: qHTS Assay to Find Inhibitors of T. brucei phosphofructokinase: hit validation (AID 492961).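 Note: luminescence reports ADP formed as PFK phosphorylates fructose-6-phosphate with ATP.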 The procedure, abridged:
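Compounds titrated; %activity normalized to 0x and 1x enzyme controls, curve-fitted. Readout: ADP-Glo luminescence after 45 min room-temperature reaction of 1.25 nM PFK, 0.1 mM ATP, 0.5 mM F6P, pH 8.0.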
On the technique in general: In qHTS, concentration-response curves come from the screen itself.

The test system of the next assay is AS120. Kind of assay: qHTS profiling for inhibitors of Plasmodium falciparum proliferation (AID 504749). Note: nearly all actives have a fitted effect of over 60% in size. Note: potency is the fitted concentration of half-maximal effect. As to conditions: P. falciparum in erythrocytes, SYBR Green DNA, 72 h; series mostly up to 28.7 µM. The procedure, abridged: (§1)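 P. falciparum-infected erythrocytes (0.3% parasitemia, 2.5% hematocrit) incubated with compound 72 h at 37 C, 5% CO2. Parasite DNA detected by SYBR Green after lysis, overnight at room temperature; normalised to 0.29 uM artemisinin and DMSO.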

The test system of a further assay is ATS189. Described as above. To be noted: P. falciparum in erythrocytes, SYBR Green DNA, 72 h; series mostly up to 28.7 µM. In short, it runs like this:
as §1

The next assay concerns CP191. The description is as above. To be noted: P. falciparum in erythrocytes, SYBR Green DNA, 72 h; series mostly up to 28.7 µM. In short, it runs like this:
as §1

The test system of a further assay is CP192. Described as above. As to conditions: P. falciparum in erythrocytes, SYBR Green DNA, 72 h; series mostly up to 28.7 µM. The procedure, abridged: as §1
A further assay has as its system CP203. The description is as above. As to conditions: P. falciparum in erythrocytes, SYBR Green DNA, 72 h; series mostly up to 28.7 µM. The procedure, abridged: as §1
In a further assay the test system is CP247. The assay is described as above. As to conditions: P. falciparum in erythrocytes, SYBR Green DNA, 72 h; series mostly up to 28.7 µM. The procedure, abridged:
as §1

Another assay relates to CP291. The description is as above. To be noted: P. falciparum in erythrocytes, SYBR Green DNA, 72 h; series mostly up to 28.7 µM. The procedure, abridged:
as §1

The test system of another assay is DFO2036. The description is as above. As to conditions: P. falciparum in erythrocytes, SYBR Green DNA, 72 h; series mostly up to 28.7 µM. In short, it runs like this:
as §1

The subject of the next assay is PC49. Described as above. As to conditions: P. falciparum in erythrocytes, SYBR Green DNA, 72 h; series mostly up to 28.7 µM. The procedure, abridged:
as §1

The test system of another assay is TAB113. Described as above. As to conditions: P. falciparum in erythrocytes, SYBR Green DNA, 72 h; series mostly up to 28.7 µM. In short, it runs like this:
as §1

The target in assay [2] is DNA dC->dU-editing enzyme APOBEC-3G (Homo sapiens) (UniProt Q9HC16). Put plainly: qHTS for inhibitors of Vif-A3G interactions: Validation (AID 588379). The procedure, abridged:
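HeLa cells stably expressing Vif and A3G-eYFP, 700 cells/well, incubated overnight at 37 deg C, then exposed to compound overnight at 37 deg C. Inhibition of Vif-mediated degradation read as increased yellow fluorescence (Ex 488/Em 500-530) by laser-scanning cytometry.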

For assay [3], the target named is Cytochrome P450 1A2 (Homo sapiens) (UniProt P05177). Put plainly: p450-cyp1a2 (AID 410; calls by dose curve; note: potency is the fitted concentration of half-maximal effect). The procedure, abridged:
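Luminescent readout of luciferin formed from Luciferin-ME by human CYP1A2; data normalized against complete inhibition by 57 uM furafylline. Enzyme 20nM, substrate 100uM at Km, 100mM KPO4 buffer, 60 min reaction at room temperature.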

Assay [4] concerns the target Glucocorticoid receptor (Homo sapiens) (UniProt P04150). Kind of assay: GR-GFP Redistribution (AID 450;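 active = compounds whose dose series gives a full or clear partial fitted curve of increased nuclear translocation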; note: potency is the fitted concentration of half-maximal effect). To be noted: U2OS GR-GFP nuclear translocation, laser cytometry, 2 h.
Assay [5] shares this target. Put plainly: GR-EFC Redistribution (AID 451; calls by dose curve; note: potency is the fitted concentration of half-maximal effect). As to conditions: CHO-K1 GR-EFC translocation, beta-gal luminescence, 2 h. The procedure, abridged:
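CHO-K1 cells expressing nuclear EA and GR-ED fragments of b-gal; compounds titrated up to 46 uM final, 2 h at 37 C. GR nuclear translocation read as complemented b-gal luminescence after 1 h RT detection.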

The target of assay [6] is Mitogen-activated protein kinase 10 (Mus musculus) (UniProt Q61831). Put plainly: JNK3 AlphaScreen Assay (AID 530; active = well fitted curve in either direction with a large enough effect, not every such curve was filed as active;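 note: kinase came from lysate of stimulated human HepG2 cells; signal reports phosphorylation of biotinylated GST-cJun 1-79 at Ser73 with 10 µM ATP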). In short, it runs like this:
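Pre-activated (IL-1β/TNFα) JNK3 in HepG2 lysates phosphorylates biotin-GST-cJun(1-79), 10 uM ATP; anti-phospho-cJun(Ser73) AlphaScreen read at room temperature, pH 7.6 Tris buffer. Compounds pre-incubated 15 min as titrations.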

Assay [7] in a line: qHTS Assay for Identification of Small Molecule Antagonists for NFkB Signaling Pathway (AID 895; active = well fitted inhibition curve with a large enough effect in the signal ratio, with a control signal flat, not every such curve was filed as active; the % refers to the signal ratio; note: potency is the fitted concentration of half-maximal effect). In short, it runs like this: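 ME-180 NFkB-bla cells (beta-lactamase under NFkB response element), plated overnight, treated with compound then 10 pM TNF alpha (about EC50) for 5 hrs at 37 C. LiveBLAzer FRET read at 460/530 nm emission, 405 nm excitation.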
Assay [8] can be described thus: qHTS Assay for Identification of Small Molecule Agonists for Thrombopoietin (TPO) Signaling Pathway (AID 917). The procedure, abridged:
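Luminescence from a Glycoprotein IIb promoter–driven luciferase reporter served as read-out in murine Ba/F3 cells carrying the human TPO receptor. Cells, deprived of IL-3 overnight, received compounds with 26 pM TPO and were incubated 24 hrs at 37 C.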

Assay [9] addresses Muscarinic acetylcholine receptor M1 (Rattus norvegicus) (UniProt P08482). Kind of assay: qHTS Assay for Antagonists of Acetylcholine Muscarinic M1 Receptor: Measurement of IP-One Response (AID 944). Note: nearly all actives have a fitted effect of over 75% in size. In short, it runs like this: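 M1-CHO (rat), 2000 cells/well, overnight recovery; cpd 10 min; carbachol EC80 (200 nM), 30 min, HEPES buffer + 50 mM LiCl pH 7.4; IP-One HTRF, Ex 337, Em 620/665 nm.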

Assay [10] addresses 3',5'-cyclic-AMP phosphodiesterase 4B (Homo sapiens) (UniProt Q07343). Put plainly: qHTS Assay for Inhibitors of PDE-IV (AID 607; active = well fitted activation curve with a large enough effect in the main read-out, with a control signal flat, not every such curve was filed as active). The procedure, abridged:
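Live HEK293 cells with a modified cyclic nucleotide-gated (CNG) channel report intracellular cAMP via membrane-potential dye fluorescence (ex 535/em 590 nm). Endogenous PDE-IV was targeted. Compounds were tested at up to 22.9 uM final; RO 20-1724 100 uM served as control.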

ATP-dependent 6-phosphofructokinase (Trypanosoma brucei brucei), sequence (O15648 whole entry, looked up): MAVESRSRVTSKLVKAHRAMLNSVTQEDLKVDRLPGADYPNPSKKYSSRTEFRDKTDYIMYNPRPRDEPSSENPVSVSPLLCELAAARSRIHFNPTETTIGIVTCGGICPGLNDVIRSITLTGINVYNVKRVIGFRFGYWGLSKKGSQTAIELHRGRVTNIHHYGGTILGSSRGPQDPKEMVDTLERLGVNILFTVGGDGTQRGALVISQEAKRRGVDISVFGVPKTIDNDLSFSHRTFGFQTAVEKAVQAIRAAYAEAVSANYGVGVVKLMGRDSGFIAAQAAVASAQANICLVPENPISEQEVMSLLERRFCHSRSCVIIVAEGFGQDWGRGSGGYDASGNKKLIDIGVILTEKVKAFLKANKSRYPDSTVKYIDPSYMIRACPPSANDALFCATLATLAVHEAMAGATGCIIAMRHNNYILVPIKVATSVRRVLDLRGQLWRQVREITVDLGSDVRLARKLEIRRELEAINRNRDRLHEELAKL
DNA dC->dU-editing enzyme APOBEC-3G (Homo sapiens), sequence (Q9HC16 whole entry, looked up): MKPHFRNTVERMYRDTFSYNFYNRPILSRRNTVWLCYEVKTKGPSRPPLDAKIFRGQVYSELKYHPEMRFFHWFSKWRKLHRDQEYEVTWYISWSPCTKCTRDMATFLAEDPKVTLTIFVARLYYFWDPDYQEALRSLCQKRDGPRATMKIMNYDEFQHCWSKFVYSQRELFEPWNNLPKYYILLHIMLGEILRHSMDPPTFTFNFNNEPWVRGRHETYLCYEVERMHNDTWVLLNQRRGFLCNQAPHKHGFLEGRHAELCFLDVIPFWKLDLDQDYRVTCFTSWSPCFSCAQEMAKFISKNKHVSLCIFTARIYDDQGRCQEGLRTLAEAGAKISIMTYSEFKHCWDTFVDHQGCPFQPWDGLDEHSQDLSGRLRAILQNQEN
Muscarinic acetylcholine receptor M1 (Rattus norvegicus), sequence (P08482 whole entry, looked up): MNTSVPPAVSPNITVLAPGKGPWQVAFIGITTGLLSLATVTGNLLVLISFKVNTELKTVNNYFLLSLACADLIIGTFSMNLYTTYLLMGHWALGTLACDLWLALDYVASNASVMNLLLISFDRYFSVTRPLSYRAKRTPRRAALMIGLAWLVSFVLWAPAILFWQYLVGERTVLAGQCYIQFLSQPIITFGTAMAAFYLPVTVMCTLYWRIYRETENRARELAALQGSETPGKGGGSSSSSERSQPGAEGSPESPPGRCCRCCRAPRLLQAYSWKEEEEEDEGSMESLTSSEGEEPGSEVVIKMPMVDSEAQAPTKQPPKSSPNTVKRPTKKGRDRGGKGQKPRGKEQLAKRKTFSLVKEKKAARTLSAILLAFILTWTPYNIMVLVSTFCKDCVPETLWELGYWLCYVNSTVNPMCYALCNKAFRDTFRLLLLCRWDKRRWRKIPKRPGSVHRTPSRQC
Cytochrome P450 1A2 (Homo sapiens), sequence (P05177 whole entry, looked up): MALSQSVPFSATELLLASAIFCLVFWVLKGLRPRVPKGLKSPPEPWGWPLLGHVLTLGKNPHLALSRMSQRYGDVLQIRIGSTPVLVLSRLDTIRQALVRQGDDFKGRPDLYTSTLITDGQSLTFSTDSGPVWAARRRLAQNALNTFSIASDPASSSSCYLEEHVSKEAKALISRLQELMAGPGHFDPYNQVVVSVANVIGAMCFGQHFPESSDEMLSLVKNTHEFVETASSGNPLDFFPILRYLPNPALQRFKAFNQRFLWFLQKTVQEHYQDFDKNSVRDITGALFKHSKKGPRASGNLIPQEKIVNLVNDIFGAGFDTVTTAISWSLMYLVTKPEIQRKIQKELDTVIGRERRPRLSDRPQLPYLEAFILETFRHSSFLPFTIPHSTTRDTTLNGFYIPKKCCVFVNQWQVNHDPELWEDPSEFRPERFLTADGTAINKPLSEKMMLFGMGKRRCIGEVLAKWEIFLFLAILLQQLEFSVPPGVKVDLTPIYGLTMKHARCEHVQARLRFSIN
3',5'-cyclic-AMP phosphodiesterase 4B (Homo sapiens), sequence (Q07343 whole entry, looked up): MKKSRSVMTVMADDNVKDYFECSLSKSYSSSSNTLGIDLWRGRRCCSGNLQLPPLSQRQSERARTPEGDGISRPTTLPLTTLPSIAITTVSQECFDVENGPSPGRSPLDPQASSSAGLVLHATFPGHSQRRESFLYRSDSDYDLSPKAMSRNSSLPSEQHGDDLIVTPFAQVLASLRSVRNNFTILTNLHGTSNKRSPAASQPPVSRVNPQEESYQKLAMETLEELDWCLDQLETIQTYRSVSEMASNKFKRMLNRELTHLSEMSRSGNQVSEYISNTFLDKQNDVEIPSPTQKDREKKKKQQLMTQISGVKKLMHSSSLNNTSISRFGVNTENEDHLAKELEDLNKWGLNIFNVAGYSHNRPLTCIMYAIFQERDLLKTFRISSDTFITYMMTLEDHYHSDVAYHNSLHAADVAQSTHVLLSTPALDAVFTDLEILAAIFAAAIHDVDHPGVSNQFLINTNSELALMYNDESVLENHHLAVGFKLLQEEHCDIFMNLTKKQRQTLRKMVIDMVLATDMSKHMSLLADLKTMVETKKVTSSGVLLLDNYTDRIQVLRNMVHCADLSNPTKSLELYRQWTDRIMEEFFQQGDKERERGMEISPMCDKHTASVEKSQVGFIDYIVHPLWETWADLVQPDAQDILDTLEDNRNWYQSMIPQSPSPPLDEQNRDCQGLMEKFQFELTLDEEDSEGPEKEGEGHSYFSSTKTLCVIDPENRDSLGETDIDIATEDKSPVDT
Glucocorticoid receptor (Homo sapiens), sequence (P04150 whole entry, looked up): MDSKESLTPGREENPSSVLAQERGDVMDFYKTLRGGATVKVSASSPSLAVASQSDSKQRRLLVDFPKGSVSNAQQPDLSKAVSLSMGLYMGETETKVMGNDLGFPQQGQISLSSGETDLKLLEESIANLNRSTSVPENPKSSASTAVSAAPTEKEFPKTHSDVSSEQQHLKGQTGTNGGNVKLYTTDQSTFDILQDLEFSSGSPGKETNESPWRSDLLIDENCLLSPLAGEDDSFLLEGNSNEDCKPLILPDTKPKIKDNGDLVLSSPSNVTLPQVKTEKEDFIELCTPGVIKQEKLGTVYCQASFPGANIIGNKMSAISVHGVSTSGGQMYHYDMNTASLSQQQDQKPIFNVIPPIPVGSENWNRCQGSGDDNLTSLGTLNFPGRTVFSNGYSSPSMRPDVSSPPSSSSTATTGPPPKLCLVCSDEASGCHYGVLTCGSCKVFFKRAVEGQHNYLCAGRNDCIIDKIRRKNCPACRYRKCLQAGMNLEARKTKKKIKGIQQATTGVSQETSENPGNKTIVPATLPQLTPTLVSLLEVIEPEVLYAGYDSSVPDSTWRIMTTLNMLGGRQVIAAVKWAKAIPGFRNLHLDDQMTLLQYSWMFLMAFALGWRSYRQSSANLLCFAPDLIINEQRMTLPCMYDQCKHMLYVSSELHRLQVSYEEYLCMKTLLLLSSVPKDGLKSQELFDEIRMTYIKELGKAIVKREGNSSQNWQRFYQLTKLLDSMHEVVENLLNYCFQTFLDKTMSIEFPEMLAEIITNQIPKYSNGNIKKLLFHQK

Take `CO[C@H]1/C=C/O[C@@]2(C)Oc3c(C)c(O)c4c(O)c(c(/C=N\N5CCN(C6CCCC6)CC5)c(O)c4c3C2=O)NC(=O)/C(C)=C\C=C\[C@H](C)[C@H](O)[C@@H](C)[C@@H](O)[C@@H](C)[C@H](OC(C)=O)[C@@H]1C`: the result in assay [1] was inactive. Moreover, the Potency in the assay with AS120 is 0.126 µM (active); with ATS189, 1.41 µM (active); with CP191, 1 µM (active); in the assay on CP192, 4.78 µM (active); in the assay on CP203, 3.79 µM (active); in the assay on CP247 it was 1.41 µM (active). The Potency in the assay on CP291 is 4.26 µM (active); in the assay on DFO2036 it was 1.41 µM (active); in the assay on PC49 it was 0.708 µM (active); in the assay with TAB113, 0.282 µM (active).
As to `O=C(CCc1ccc(O)cc1)c1c(O)cc(O)cc1O[C@@H]1O[C@H](CO)[C@@H](O)[C@H](O)[C@H]1O`, the call in assay [2] was inactive.
`C=C1/C(=C\C=C2/CCC[C@]3(C)[C@@H]([C@H](C)CCCC(C)(C)O)CC[C@@H]23)C[C@@H](O)C[C@@H]1O`: the call in [1] was inactive. Also, the Potency entry in the assay with AS120, in the assay on ATS189, in the assay with CP191, with CP192, in the assay on CP203 and in the assay with CP247 was “inactive” in each case. Further, the Potency entry in the assay with CP291, in the assay with DFO2036, with PC49 and in the assay on TAB113 was “inactive” each time.
For the compound `CC(C)n1c(/C=C/[C@H](O)C[C@H](O)CC(=O)O)c(-c2ccc(F)cc2)c2ccccc21`, the compound was called inactive in assay [1].
On to `CN=C(N)NCCCC(N)C(=O)O` (stereo not drawn), for which the compound was classed as inactive in assay [1]. The Potency entry with AS120, in the assay on ATS189, in the assay with CP191, with CP192, in the assay on CP203 and in the assay with CP247 was “inactive” in each case. Moreover, the Potency entry in the assay with CP291, with DFO2036, with PC49 and in the assay with TAB113 was “inactive” in each case.
As to `NCCC(=O)NCCc1cnc[nH]1`, the Potency result in assay [3], in assay [7] and in [9] was “inactive” in each case. Besides, the Potency in assay [4] was > 46 µM (inactive) and > 20.6 µM (inactive); in [5] it was > 46 µM (inactive) and > 20.6 µM (inactive). Further, the result in assay [6] and in assay [8] was inactive.
As to `N=C1Sc2ccccc2C2=NCCCN12`, the Potency in [3] was 10 µM (active); in [4], > 46 µM (inactive); in [5], > 46 µM (inactive); in assay [7], 2 µM (active). Also, the outcome in assay [6] was inactive. Moreover, the Potency result in assay [10] and in assay [9] was “inactive” each time.
As to `CN1C(=O)CCC1c1cccnc1` (stereo not drawn), the call in assay [1] and in assay [2] was inactive. Also, the Potency entry in the assay with AS120, with ATS189, with CP191, with CP192, with CP203 and in the assay on CP247 was “inactive” each time. Also, the Potency entry with CP291, with DFO2036, in the assay with PC49 and with TAB113 was “inactive” each time.
Regarding `NC(=NCCC[C@H](N)C(=O)O)NO`, the Potency entry in [3], in assay [10] and in [9] was “inactive” in each case. Further, the Potency is > 46 µM (inactive) in assay [4], > 46 µM (inactive) in assay [5] and 0.398 µM (active) in [7]. Besides, the compound was called inactive in [6] and in assay [8].
With `C[C@]12CCC(=O)C=C1CC[C@@H]1C2[C@@H](O)C[C@@]2(C)[C@H]1CC[C@]2(O)C(=O)CO` (stereo partly drawn), the call in [2] was inactive.
In the case of `OC[C@H]1O[C@@H](n2cnc3c(NCCc4ccccc4)ncnc32)[C@H](O)[C@H]1O`, in [9], the Potency result was “inactive”.
On to `NCCNC(=O)c1ccc(Cl)cc1`, for which the Potency is 12.6 µM (active) and 10 µM (active) in [3]; > 46 µM (inactive) in [4]; > 46 µM (inactive) in assay [5]. For the same compound, the compound was classed as inactive in assay [6], in [8] and in [2]. Besides, the Potency result in assay [10] and in assay [9] was “inactive” each time.
On to `N=C(N)SCCc1cccc(CCSC(=N)N)c1`, for which the Potency in assay [4] and in [5] was > 46 µM (inactive) throughout. Besides, the compound was called inactive in [6] and in assay [8]. Besides, the Potency result in assay [10] and in assay [7] was “inactive” each time.
Take `COc1cc(=O)n(C)c2c(OCC(O)C(C)(C)O)cccc12` (stereo not drawn): in assay [2], the compound was called inactive.
Regarding `O=C(Cc1ccc(Cl)c(Cl)c1)OCCN1CCCC1`, the Potency is 12.6 µM (active) in [3], > 46 µM (inactive) in assay [4] and > 46 µM (inactive) in assay [5]. The compound was called inactive in assay [6] and in assay [8]. Also, the Potency result in [10] and in assay [7] was “inactive” each time.
